This passage reports z-score and composite z-score results from PubChem BioAssay.

Calls of active or inactive are those of the source.

Assay [1] is described as follows: E. coli DRC41 culture turbidity changes, primary screen, E. coli filamentation inducer project, strain DRC41, OD650, 48 h (AID 1152).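 Further: E. coli MC1000 strain DRC41 lacking acrAB efflux pump and sulA.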 As to conditions: E. coli DRC41 (acrAB sulA), higher = more signal, called active from +8 up or from −8 down.
Assay [2] in a line: small-molecule binders of probe aLefty1, primary screen, biochemical, small-molecule microarray, 635/667 nm fluorescence (AID 1153).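 Further: score merges spot fluorescence with signal-to-noise ratio from the scanned slide images.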 As to conditions: higher = more signal.
Assay [3] in a line: PSAC antagonists in infected red cells, primary screen, cell-based, P. falciparum Indochina, OD700, 1 h (AID 1154). As to conditions: P. falciparum Indochina infected RBC osmotic lysis, higher = more signal, called active from +8 up or from −8 down.
A short description of assay [4]: PSAC antagonists in infected red cells, primary screen, cell-based, P. falciparum Indochina, OD700, 2 h (AID 1155).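 Further: lysis reports solute entry through the parasite surface anion channel PSAC; channel blockers reduce lysis of infected cells.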 The following applies: P. falciparum Indochina infected erythrocytes, osmotic lysis OD700; higher = more signal, called active from +8 up or from −8 down.
The nature of assay [5]: osmotic lysis modulators in infected erythrocytes, primary screen, PSAC antagonist project, cell-based, P. falciparum Indochina, OD700, 3 h (AID 1156). The following applies: higher = more signal, called active from +8 up or from −8 down.
A short description of assay [6]: PSAC antagonists in infected red cells, primary screen, cell-based, P. falciparum Indochina, OD700, 18 h (AID 1157). As to conditions: P. falciparum Indochina infected erythrocytes, osmotic lysis OD700, 18 h; higher = more signal, called active from +8 up or from −8 down.
The nature of assay [7]: modulators of S6 phosphorylation in cells, primary screen, cell-based, A549, cytoblot, luminescence, serum-stimulated (AID 1158).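 Further: serum-stimulated A549 lung adenocarcinoma cells; signal is phosphorylated S6 detected by cytoblot immunostaining with HRP secondary.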 The following applies: A549 phospho-S6 cytoblot, 5 h, higher = more signal.
Assay [8] addresses NADPH oxidase 2 (Homo sapiens) (UniProt P04839). Briefly: NOX2-dependent H2O2 signal modulators, primary screen, NOX inhibitor project, cell-based, HEK293-NOX2, PMA-stimulated, Amplex Red fluorescence (AID 1159). Further: test concentration not given here. As to conditions: 45 min, higher = more signal, called active from +8 up or from −8 down.
Assay [9] deals with NADPH oxidase 4 (Homo sapiens) (UniProt Q9NPH5). The assay is described as follows: NOX4-dependent H2O2 signal modulators, primary screen, NOX inhibitor project, cell-based, HEK293-NOX4, tetracycline-induced, Amplex Red fluorescence (AID 1160). The following applies: 45 min, higher = more signal, called active from +8 up or from −8 down.
NADPH oxidase 4 (Homo sapiens), sequence (Q9NPH5 whole entry, looked up): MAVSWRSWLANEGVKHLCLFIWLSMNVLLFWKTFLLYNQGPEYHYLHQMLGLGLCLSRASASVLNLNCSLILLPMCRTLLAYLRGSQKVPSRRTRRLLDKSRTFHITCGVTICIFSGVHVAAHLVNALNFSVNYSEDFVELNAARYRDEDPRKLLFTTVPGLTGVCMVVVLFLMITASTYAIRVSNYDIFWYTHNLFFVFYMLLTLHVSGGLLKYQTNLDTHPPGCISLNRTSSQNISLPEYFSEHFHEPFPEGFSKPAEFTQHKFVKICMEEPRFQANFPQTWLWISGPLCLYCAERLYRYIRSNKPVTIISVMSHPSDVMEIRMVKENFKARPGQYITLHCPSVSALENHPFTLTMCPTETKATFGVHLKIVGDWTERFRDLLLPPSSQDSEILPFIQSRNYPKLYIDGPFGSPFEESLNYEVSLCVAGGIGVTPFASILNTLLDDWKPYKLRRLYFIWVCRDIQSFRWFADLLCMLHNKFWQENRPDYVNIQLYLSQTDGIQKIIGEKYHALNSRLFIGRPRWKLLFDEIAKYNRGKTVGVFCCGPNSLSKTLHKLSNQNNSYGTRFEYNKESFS
For assay [10], the target named is NADPH oxidase 5 (Homo sapiens) (UniProt Q96PH1). The assay is described as follows: NOX5-dependent H2O2 signal modulators, primary screen, NOX inhibitor project, cell-based, HEK293-NOX5, Amplex Red fluorescence (AID 1161). As to conditions: HEK293-NOX5, ionomycin, 45 min, higher = more signal.
NADPH oxidase 5 (Homo sapiens), sequence (Q96PH1 whole entry, looked up): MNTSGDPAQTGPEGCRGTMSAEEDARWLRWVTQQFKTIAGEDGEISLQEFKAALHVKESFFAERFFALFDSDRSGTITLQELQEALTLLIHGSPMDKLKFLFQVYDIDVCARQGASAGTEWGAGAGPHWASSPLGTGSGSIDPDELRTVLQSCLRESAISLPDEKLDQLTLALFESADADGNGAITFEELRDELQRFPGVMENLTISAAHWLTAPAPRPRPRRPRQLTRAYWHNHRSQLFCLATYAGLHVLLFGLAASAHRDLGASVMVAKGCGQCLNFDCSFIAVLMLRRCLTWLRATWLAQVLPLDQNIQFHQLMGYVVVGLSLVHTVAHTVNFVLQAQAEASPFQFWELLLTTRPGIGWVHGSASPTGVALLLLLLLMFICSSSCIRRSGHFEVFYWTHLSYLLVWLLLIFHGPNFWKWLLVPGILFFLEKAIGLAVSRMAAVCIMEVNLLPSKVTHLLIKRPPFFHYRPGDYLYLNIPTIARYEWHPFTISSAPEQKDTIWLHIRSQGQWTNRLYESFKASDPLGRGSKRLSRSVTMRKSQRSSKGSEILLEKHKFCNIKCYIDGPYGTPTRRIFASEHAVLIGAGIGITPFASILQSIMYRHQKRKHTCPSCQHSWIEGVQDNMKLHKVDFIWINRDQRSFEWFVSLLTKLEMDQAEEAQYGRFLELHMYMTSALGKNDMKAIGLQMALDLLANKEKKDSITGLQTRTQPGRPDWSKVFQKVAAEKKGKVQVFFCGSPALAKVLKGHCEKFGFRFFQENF
Assay [11] can be described thus: A549 cell viability effects, profiling panel, calcein-AM fluorescence, 48 h, basal (AID 1162). Further: test concentration not given here. The following applies: higher = more signal.
The nature of assay [12]: adipocyte viability effects, profiling panel, cell-based, 3T3-L1 adipocytes, calcein-AM fluorescence, 48 h, basal (AID 1163). Further: test concentration not given here. As to conditions: 3T3-L1 adipocytes viability, higher = more signal.
Assay [13] in a line: HepG2 cell viability effects, profiling panel, calcein-AM fluorescence, 48 h, basal (AID 1164). Further: test concentration not given here. The following applies: higher = more signal.
The nature of assay [14]: MM1S cell viability effects, profiling panel, calcein-AM fluorescence, 48 h, basal (AID 1165).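 Further: viability of MM1S multiple myeloma cells under basal unstimulated conditions; test concentration not given here.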 As to conditions: higher = more signal.
A short description of assay [15]: basal RPMI8226 viability, no added stimulus, profiling panel, cell-based, calcein-AM fluorescence, 48 h, PK04 Diversity Set (AID 1166).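 Further: cells grown under basal conditions without added stimulus; test concentration not given here.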 As to conditions: RPMI8226 myeloma viability, higher = more signal.
The nature of assay [16]: basal HepG2 mitochondrial membrane potential changes, profiling panel, cell-based, JC-1 fluorescence, 24 h, 100 nL compound (AID 1167). Further: test concentration not given here. The following applies: higher = more signal.
A short description of assay [17]: basal 3T3-L1 adipocyte mitochondrial potential changes, profiling panel, cell-based, JC-1 fluorescence, 3T3-L1 adipocytes, 24 h, 100 nL compound (AID 1168). Further: test concentration not given here. As to conditions: JC-1 mitochondrial fluorescence, higher = more signal, called active from +8 up or from −8 down.
Assay [18] in a line: basal RPMI8226 mitochondrial membrane potential changes, profiling panel, cell-based, JC-1 fluorescence, 24 h, 100 nL compound (AID 1169). Further: test concentration not given here. The following applies: RPMI8226 myeloma, JC-1 mitochondrial potential fluorescence, higher = more signal.
Assay [19] is described as follows: basal MM1S mitochondrial membrane potential changes, profiling panel, cell-based, JC-1 fluorescence, 24 h, 100 nL compound (AID 1170). Further: test concentration not given here. The following applies: higher = more signal.
Assay [20] is described as follows: A549 lung cancer cell viability effects, profiling panel, resazurin fluorescence, 24 h, PK04 Diversity Set (AID 1171). Further: test concentration not given here. The following applies: higher = more signal, called active from +8 up or from −8 down. On the technique in general: The colour change of resazurin is a common sign of viable cells or microbes.

NADPH oxidase 2 (Homo sapiens), sequence (P04839 whole entry, looked up): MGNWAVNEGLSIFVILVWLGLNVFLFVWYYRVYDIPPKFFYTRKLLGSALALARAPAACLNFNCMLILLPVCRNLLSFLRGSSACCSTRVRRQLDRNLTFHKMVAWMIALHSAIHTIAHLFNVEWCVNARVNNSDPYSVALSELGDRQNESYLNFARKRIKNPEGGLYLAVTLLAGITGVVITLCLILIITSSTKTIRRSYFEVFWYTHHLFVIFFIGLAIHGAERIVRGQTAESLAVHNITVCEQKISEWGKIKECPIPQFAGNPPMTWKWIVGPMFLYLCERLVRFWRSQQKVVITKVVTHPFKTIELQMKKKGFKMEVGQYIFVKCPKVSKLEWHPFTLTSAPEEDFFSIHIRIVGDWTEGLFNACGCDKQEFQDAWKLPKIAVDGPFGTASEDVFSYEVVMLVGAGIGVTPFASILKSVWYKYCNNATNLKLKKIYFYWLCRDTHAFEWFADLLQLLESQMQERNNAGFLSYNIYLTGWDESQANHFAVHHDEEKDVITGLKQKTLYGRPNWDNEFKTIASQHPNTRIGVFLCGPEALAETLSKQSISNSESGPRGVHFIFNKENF

As for `O=C1O[C@H](c2ccccc2)[C@H](c2ccccc2)N2[C@H]1[C@@H](C(=O)N1CCCCCCC1)[C@]1(C(=O)Nc3ccc(C#CCCO)cc31)[C@H]2c1ccc(OCCO)cc1`, the z-score in assay [1] was 0.543 (inactive); in assay [3], 10.3 (active); in assay [4], 2.04 (inactive); in assay [5], 1.21 (inactive); in assay [6] it was 1.02 (inactive); in assay [7], 0.456. The z-score is 1.11 (inactive) in [8]; 0.597 (inactive) in [9]; 1.25 in assay [10]; -0.84 in assay [11]; 0.162 in [12]; 0.409 in [13]. Besides, the z-score in assay [14] was -0.276; in assay [15], -0.105; in assay [16] it was -0.0749; in assay [17], -0.962 (inactive); in [18], -0.737; in assay [19], -0.919. The z-score in assay [20] is 1.93 (inactive). The compound further returned a composite z-score in [2] of 3.09.

Take `CC(C)C(CO)N1C(=O)[C@@H]2[C@H]3C(=O)OCC=C[C@H]3OC23C=CCN(Cn2nnc4ccccc42)C(=O)[C@@H]13` (stereo not given in full): the z-score is 0.197 (inactive) in assay [1]; 0.766 (inactive) in [3]; 0.123 (inactive) in [4]; 0.393 (inactive) in assay [5]; 0.0882 (inactive) in assay [6]; 0.234 in assay [7]. Further, the z-score in assay [8] is 0.699 (inactive); in assay [9], 0.247 (inactive); in [10] it was 0.94; in assay [11] it was -0.746; in assay [12], -0.191; in [13], -0.751. In addition, the z-score in assay [14] was 0.48; in assay [15] it was -0.653; in assay [16], -0.578; in assay [17], -0.373 (inactive); in assay [18] it was 0.432; in [19] it was 0.281. In addition, in [20], the z-score was -0.274 (inactive). Moreover, the composite z-score in assay [2] is -0.228.

As to `CC(C)C[C@@H]1NC(=O)[C@@]23C(=O)N[C@@H](Cc4ccccc4)C2[C@H](C)[C@@]2(C)O[C@H]2C3/C=C/C/C=C\CNC(=O)[C@@H]2CCCN2C1=O` (stereo not given in full), the z-score in [1] is -0.797 (inactive); in [3], 0.918 (inactive); in assay [4] it was 0.182 (inactive); in [5] it was -0.551 (inactive); in [6], 0.01 (inactive); in assay [7], 0.226. The z-score in assay [8] was 0.593 (inactive); in [9], 1.14 (inactive); in assay [10], 0.579; in assay [11] it was -0.486; in assay [12], 0.0971; in assay [13] it was -0.809. In addition, the z-score was -0.641 in assay [14]; 0.219 in [15]; -0.00843 in assay [16]; 0.568 (inactive) in [17]; 0.548 in [18]; -0.491 in assay [19]. The z-score in assay [20] is -0.023 (inactive). The compound also registered a composite z-score in [2] of -0.234.

For the compound `COc1ccc([Si](C)(C)[C@H]2[C@H](CCO)O[C@@]3(C(=O)N(Cc4cccc(N5CCOC5=O)c4)c4ccccc43)[C@@H]2C)cc1`, the z-score in [1] was -0.286 (inactive); in assay [3], 31.7 (active); in assay [4], 29.4 (active); in assay [5] it was 1.37 (inactive); in assay [6], 3.36 (inactive); in [7], 0.469. For the same compound, the z-score in assay [8] was -1.96 (inactive); in assay [9], 0.553 (inactive); in assay [10] it was 0.479; in [11] it was -0.162; in [12], -0.824; in [13], -0.925. For the same compound, the z-score in assay [14] is -2.43; in [15] it was -3.25; in [16] it was -0.0995; in assay [17], 2.01 (inactive); in [18] it was -1.09; in [19], -1.79. Moreover, the z-score in assay [20] was -2.22 (inactive). This compound also displayed a composite z-score in assay [2] of -0.0917.

As to `C[N+](C)(C)CCCCCCNC(=O)[C@@H]1C[C@@H]2C(=O)NCC(=O)N2[C@@H]1c1ccc(O)cc1`, the z-score in assay [1] is 0.109 (inactive); in assay [3] it was 0.451 (inactive); in assay [4], -0.196 (inactive); in assay [5] it was -1.53 (inactive); in assay [6] it was -0.238 (inactive); in assay [7], -0.727. In addition, the z-score in assay [8] was 0.823 (inactive); in [9] it was 0.899 (inactive); in assay [10] it was -0.757; in assay [11], -0.261; in assay [12] it was -0.166; in [13], 0.517. The z-score in [14] is -0.0232; in [15] it was 0.0324; in [16], -1.58; in [17], 0.251 (inactive); in assay [18] it was -0.0725; in assay [19], -0.534. For the same compound, the z-score in assay [20] was 0.28 (inactive). This compound came in with a composite z-score in assay [2] of 0.0984.

With `CC1(C)[C@@H]2CC(C(O)C3C=CC4C(=O)N(c5ccccc5)C(=O)C4N3Nc3ccccc3F)=C[C@@H]1C2` (stereo not given in full), the z-score in assay [1] was 0.446 (inactive); in assay [3] it was 1.83 (inactive); in [4], 0.194 (inactive); in assay [5], -1.57 (inactive); in assay [6] it was -0.786 (inactive); in assay [7], 0.586. In addition, the z-score in assay [8] was 0.318 (inactive); in assay [9], 0.0669 (inactive); in assay [10], -0.156; in assay [11], 0.604; in assay [12], -0.297; in assay [13], -0.0679. In addition, the z-score in assay [14] was 0.848; in [15], 0.219; in assay [16] it was -0.424; in assay [17], -1.07 (inactive); in assay [18], 0.157; in assay [19], -1.41. The z-score in assay [20] is 1.01 (inactive). In [2], this compound yielded a composite z-score of 0.43.

As for `COCCCNC(=O)[C@]1(Cc2ccccc2CN=[N+]=[N-])N=C(c2ccc(OCCCO)cc2)O[C@@H]1c1ccccc1CN=[N+]=[N-]`, the z-score was -0.279 (inactive) in assay [1]; 28.8 (active) in [3]; 21.5 (active) in [4]; 1.72 (inactive) in assay [5]; 2.09 (inactive) in assay [6]; 0.953 in [7]. For the same compound, the z-score in assay [8] is -0.983 (inactive); in assay [9], -0.00869 (inactive); in assay [10] it was -0.84; in [11], -0.386; in [12], 0.0035; in assay [13], -0.918. Also, the z-score in assay [14] is -2.79; in assay [15], -4.22; in assay [16], 1.31; in [17], -0.907 (inactive); in [18], -1.18; in assay [19], -1.73. Further, in [20], the z-score was -0.241 (inactive). Further, the composite z-score in [2] amounted to 0.861.

With `COC(=O)[C@@]1(Cc2ccc(OC)cc2)[C@H]2c3cc(C(=O)N(C)C)n(Cc4cc(F)c(F)c(F)c4)c3C[C@H]2CN1C(=O)c1ccccc1`, the z-score in assay [1] is -1.69 (inactive); in assay [3], 3.64 (inactive); in [4] it was 0.0174 (inactive); in [5], 1.3 (inactive); in [6], -1.37 (inactive); in [7], 0.968. The z-score in assay [8] is -2.92 (inactive); in assay [9], -1.41 (inactive); in assay [10], -2.54; in [11], -1.81; in assay [12] it was 0.745; in [13] it was -0.909. The z-score in [14] is -1.59; in assay [15], -2.93; in [16], 3.22; in assay [17], -0.149 (inactive); in [18], -0.863; in [19], -0.971. In addition, in assay [20], the z-score is -1.48 (inactive). In assay [2], this compound yielded a composite z-score of 0.946.
